CSC inhib = cancer stem cell viability inhibitors, primary screen, luminescence | cancer stem cell-like cells viability | actives 1.1% (n = 300,000) | inhibition, % at 7.5 µM | AID 2717, 2010; in the data active = inhibition above about 75%; tested in HMLE shEcad cells
GRIN3A LBD mod = binders of NR3A ligand-binding domain, primary screen, biophysical, differential scanning fluorimetry, uHTS; Glutamate receptor ionotropic, NMDA 3A (GRIN3A) ligand-binding domain; NR3A LBD differential scanning fluorimetry, Tm shift; 0% = protein alone, 100% = glycine-bound protein; Tm shift relative to glycine control, % at 25 µM; actives 2.5% (n = 340,000);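 active = melting temperature shift of at least 10% of the positive control shift, at one fixed dose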
Beta cell apopt = inhibitors of cytokine-induced beta cell apoptosis, primary screen, luminescence | protection from apoptosis, % (concentration not given with the values) | actives 0.8% (n = 300,000) | INS-1E cytokine-induced death, ATP luminescence, 48 h; percent of positive-control rescue, neutral wells zero;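 active = Every replicate reaches about 75%, or at least half do and their mean reaches it too, limit read from the data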;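 also: higher means more ATP so stronger rescue from cytokine killing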
Mdm2 MdmX PPI = inhibitors of human Mdm2-MdmX association, primary screen, cell-based, luminescence, split luciferase, SaOS-2, uHTS. actives 3% (n = 330,000). Protein Mdm4 (Homo sapiens) + E3 ubiquitin-protein ligase Mdm2 (Homo sapiens), …. inhibition, % at 8 µM. SaOS-2 split-luciferase Mdm2/MdmX complementation;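 active = inhibition of at least 50% at 8 µM in the primary screen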
Target sequence (O15151 whole entry, looked up): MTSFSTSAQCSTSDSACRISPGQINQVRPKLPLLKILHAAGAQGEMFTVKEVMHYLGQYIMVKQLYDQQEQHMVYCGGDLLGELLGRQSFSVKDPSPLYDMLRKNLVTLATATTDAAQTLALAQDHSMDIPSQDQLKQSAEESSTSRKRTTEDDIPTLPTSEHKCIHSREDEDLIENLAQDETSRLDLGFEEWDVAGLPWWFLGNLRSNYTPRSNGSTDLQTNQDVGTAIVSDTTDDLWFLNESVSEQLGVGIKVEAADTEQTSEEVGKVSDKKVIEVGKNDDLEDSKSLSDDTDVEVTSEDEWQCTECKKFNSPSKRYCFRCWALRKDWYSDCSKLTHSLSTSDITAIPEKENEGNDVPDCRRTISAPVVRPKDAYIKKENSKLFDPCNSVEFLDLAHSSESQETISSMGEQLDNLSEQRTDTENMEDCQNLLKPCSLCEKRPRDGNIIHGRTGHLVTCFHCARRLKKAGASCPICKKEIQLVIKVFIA
Target sequence (Q00987 whole entry, looked up): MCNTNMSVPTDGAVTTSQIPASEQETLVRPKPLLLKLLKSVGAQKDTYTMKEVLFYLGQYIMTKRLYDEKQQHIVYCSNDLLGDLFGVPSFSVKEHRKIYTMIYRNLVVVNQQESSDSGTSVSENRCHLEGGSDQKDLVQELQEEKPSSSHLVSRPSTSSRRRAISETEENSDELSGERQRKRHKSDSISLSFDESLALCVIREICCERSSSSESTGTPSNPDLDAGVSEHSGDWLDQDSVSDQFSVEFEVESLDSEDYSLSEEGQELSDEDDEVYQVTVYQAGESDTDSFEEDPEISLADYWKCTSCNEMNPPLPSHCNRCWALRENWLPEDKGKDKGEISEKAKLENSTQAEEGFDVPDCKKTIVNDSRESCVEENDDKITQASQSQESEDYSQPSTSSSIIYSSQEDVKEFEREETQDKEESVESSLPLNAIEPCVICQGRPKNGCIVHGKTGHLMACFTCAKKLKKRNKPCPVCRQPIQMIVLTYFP
SKKanGAS inh = S. pyogenes SKKanGAS growth inhibitors in kanamycin, primary screen, streptokinase expression inhibitor project, SKKanGAS strain, BacTiter-Glo luminescence | 6 h | inhibition, % at 7.5 µM | actives 1.3% (n = 300,000) | AID 1662, 2009;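 active = mean replicate score, as percent of positive control median, at least 50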;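 also: strain carries kanamycin resistance gene driven by streptokinase promoter and grows in 40 µg/ml kanamycin; loss of luminescence reflects streptokinase promoter inhibition or plain growth inhibition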
MPTP inh = mitochondrial permeability transition pore inhibitors, primary screen, biochemical, isolated mouse mitochondria, absorbance; actives 1.4% (n = 360,000); inhibition, % at 10 µM; Ca2+ swelling absorbance, 30 min;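 active = inhibition of 50% or more, scaled per plate between neutral and stimulator controls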
Of the large screens only hits and unclear results are named; the others gave an inactive call. Shown are actives, neighbours in structure and some others; about 6.9% of the full set was active somewhere.

Cc1ccc(C(=O)NNC(=O)CCC(=O)NCc2ccccc2)cc1Br	none (no result: SKKanGAS inh)
O=C(O)c1cscc1-c1cccc2ccccc12	none (no result: CSC inhib, GRIN3A LBD mod, Beta cell apopt, Mdm2 MdmX PPI, SKKanGAS inh)
COc1cc(NC(=O)C2CC2)c(OC)cc1NC(=O)CCC(=O)NC1CCN(Cc2ccccc2)CC1	none
CC(=O)c1c(C)n(-c2ccccc2Br)c2ccc(O)cc12	none
Cc1ccc(/C=C2\SC(=S)N(C(Cc3ccccc3)C(=O)O)C2=O)cc1 (stereo not drawn)	GRIN3A LBD mod 24
CCN(CC)S(=O)(=O)c1ccc(Oc2ccccc2)cc1	GRIN3A LBD mod 13 (no result: CSC inhib, Beta cell apopt)
COC(=O)NC1(C(F)(F)F)C(=O)Nc2c1c(=O)n(C)c(=O)n2C (stereo not drawn)	none
O=C(CP(=O)(c1ccccc1)c1ccccc1)N/N=C/c1cc(Br)cc(Br)c1O	SKKanGAS inh 102 (no result: CSC inhib, Beta cell apopt)
COc1ccc(C(=O)Nc2c3c(nn2-c2ccc([N+](=O)[O-])cc2)CS(=O)(=O)C3)cc1	SKKanGAS inh 52 (no result: Beta cell apopt)
Cc1cccc(C(=O)Nc2ccc(C(=O)/C=C/c3cccnc3)cc2)c1	GRIN3A LBD mod 24, Beta cell apopt 101 (no result: Mdm2 MdmX PPI)
Cc1ccc(-n2nnnc2SCC(=O)NC2CCS(=O)(=O)C2)c(C)c1 (stereo not drawn)	GRIN3A LBD mod 19 (no result: CSC inhib, Beta cell apopt, SKKanGAS inh)
Cc1nc(NC(=O)c2ccco2)sc1C(=O)Nc1ccc(Br)cc1	GRIN3A LBD mod 15 (no result: CSC inhib, Beta cell apopt)
CSc1ccccc1NC(=O)CO/N=C(\C)c1cc2ccccc2o1	GRIN3A LBD mod 11
CC(=O)c1cccc(NC(=O)Nc2ccccc2)c1	none
CCC(=O)Nc1nnc(SCC(=O)NC2CCCC2)s1	none
CCC(C(=O)Nc1cc(OC)c(NC(=O)c2ccccc2)cc1OC)c1ccccc1 (stereo not drawn)	CSC inhib 79
Cc1ccc2[nH]c(=O)c(CN(CC3CCCO3)C(=S)NCc3ccco3)cc2c1 (stereo not drawn)	GRIN3A LBD mod 13
COc1cc2c(cc1OC)C1(CCCC1)C(N)=C2C#N	GRIN3A LBD mod 11 (no result: Beta cell apopt, SKKanGAS inh)
COc1cc(CC(=O)OCC(=O)NC2CCCCC2C)cc(OC)c1OC (stereo not drawn)	none (no result: CSC inhib, Beta cell apopt, SKKanGAS inh)
Oc1cccc2ccc(/C=C/c3ccccc3Cl)nc12	SKKanGAS inh 99
Cc1ccc(C(=O)OCc2nnc(-c3ccccc3)o2)cc1S(=O)(=O)N1CCOCC1	none (no result: Beta cell apopt)
CSc1nc(N)nc(SCC(=O)OC(C)C)c1C#N	none
Cc1cccc(NC(=O)c2cc3c(=O)n4ccccc4nc3s2)c1	none
CCOc1ccc(NC(=O)CN2CCN(CC(=O)Nc3ccc(C(N)=O)cc3)CC2)cc1	none
CN1OC[C@@H]2CN(S(=O)(=O)c3ccccc3)[C@H](c3ccc(-n4ccnc4)cc3)C[C@@H]21	none (no result: CSC inhib, GRIN3A LBD mod, Beta cell apopt, Mdm2 MdmX PPI, SKKanGAS inh)
COc1ccc(/C=N/NC(=O)CCCOc2ccc(Cl)cc2Cl)cc1	GRIN3A LBD mod 16
O=C(Nn1c(O)c(C=C2N=c3ccccc3=N2)sc1=S)c1ccccc1Cl	GRIN3A LBD mod 23 (no result: CSC inhib)
CC(OC(=O)CCCCCN=C1NS(=O)(=O)c2ccccc21)C(=O)Nc1cc(Cl)cc(Cl)c1 (stereo not drawn)	GRIN3A LBD mod 18
CN1CCCc2cc(C=O)ccc21	none
CCOc1ccc(-c2nc(N)ncc2Oc2ccc(OC)cc2)c(O)c1	none
O=[N+]([O-])c1ccc(N2CCCCC2)c(Cl)c1N1CCCCC1	SKKanGAS inh 93
CCc1cc2cc(C)c(C)cc2nc1SCC(=O)NNC(=O)c1ccco1	GRIN3A LBD mod 13
O=C(C[C@H]1CC[C@H]2[C@@H](COC[C@@H](O)CN2S(=O)(=O)c2ccc(F)cc2)O1)N[C@@H]1CCN(Cc2ccccc2)C1	none (no result: CSC inhib, GRIN3A LBD mod, Beta cell apopt, Mdm2 MdmX PPI, SKKanGAS inh)
CCC(=O)Nc1ccc(C(=O)NNC(=O)c2cccc(C)c2)cc1	none
COc1ccc(CNc2cccc3[nH]c(C(F)(F)F)nc23)cc1	none (no result: Beta cell apopt)
Cc1ccc2c(C)c(C)c(=O)n(C)c2c1	GRIN3A LBD mod 11 (no result: CSC inhib, Beta cell apopt, Mdm2 MdmX PPI, SKKanGAS inh)
CC(=O)c1cccc(OCc2cc(C(=O)N3CCC(N4CCCCC4)CC3)no2)c1	none
COc1cc(C(C(=O)NC2CCCCC2)N(C(=O)Cc2c[nH]c3ccccc23)c2ccc(C)cc2)cc(OC)c1OC (stereo not drawn)	GRIN3A LBD mod 26
O=C(/C=C/c1ccccc1)Nc1cccnc1	GRIN3A LBD mod 30
Cc1nn(-c2ccccc2)c2sc(-c3n[nH]c(=S)o3)cc12	SKKanGAS inh 80
CCOc1ccc(C(=O)NC(=S)Nc2ccc(NC(=O)c3ccco3)cc2)cc1[N+](=O)[O-]	GRIN3A LBD mod 41
Oc1ccc(C[C@H]2CNC(=S)N2CCc2cc(C(F)(F)F)cc(C(F)(F)F)c2)cc1	GRIN3A LBD mod 31
OCCN1CCN(CCCN2c3ccccc3CCc3ccccc32)CC1	none (no result: CSC inhib, GRIN3A LBD mod, Beta cell apopt, Mdm2 MdmX PPI, SKKanGAS inh)
O=C(O)C(Cc1ccccc1)N1C(=O)/C(=C/c2ccccc2)SC1=S (stereo not drawn)	GRIN3A LBD mod 12
Nc1nonc1-n1nnc(C(=O)N/N=C/c2ccoc2)c1CSc1ccc(Cl)cc1	GRIN3A LBD mod 35
O=S(=O)(Nc1nc2ccccc2nc1Nc1ccc2c(c1)OCCO2)c1cccs1	GRIN3A LBD mod 13.4 (no result: CSC inhib, Beta cell apopt)
COCCCN1C(=O)C(CC(=O)NCCCN(C)C)CC(C(=O)N2CCOCC2)=C1C (stereo not drawn)	none (no result: CSC inhib, GRIN3A LBD mod, Beta cell apopt, Mdm2 MdmX PPI, SKKanGAS inh)
Cc1ccc(S(=O)(=O)Nc2ccc(-n3c(C)nc4ccccc4c3=O)cc2)cc1	none (no result: Beta cell apopt)
COc1cc(SC)ccc1C(=O)NCCOc1ccc(C)c(C)c1	GRIN3A LBD mod 16 (no result: CSC inhib)
C(=N\Nc1nc(N2CCCCC2)nc(N2CCCCC2)n1)/c1c[nH]c2ccccc12	GRIN3A LBD mod 10
CC(=O)OCCC(NS(=O)(=O)OCC(Cl)(Cl)Cl)c1ccccc1 (stereo not drawn)	none
COc1cc2nc(N(CCCN(C)C)C(=O)c3ccc(S(=O)(=O)N4CCc5ccccc54)cc3)sc2cc1OC	none (no result: Beta cell apopt)
CN(C)c1ccc(-c2ccnc3c2CC(C)(C(=O)Nc2cccc(Oc4ccccc4)c2)O3)cc1 (stereo not drawn)	none (no result: CSC inhib, GRIN3A LBD mod, Beta cell apopt, Mdm2 MdmX PPI, SKKanGAS inh)
CSc1cccc(NC(=O)CCCOc2ccc(Cl)cc2Cl)c1	GRIN3A LBD mod 20
CCCCNc1c(-c2ccc(-c3ccc(C(C)=O)cc3)c(OC)c2)nc2cnccn12	SKKanGAS inh 64
CCc1cc(C(=O)N(CC)CC(=O)Nc2ccc(OC)cc2)sc1C	none (no result: CSC inhib, SKKanGAS inh)
CCOc1ccc(NC(=O)CC2C(=O)N(C)C(=S)N2CCCc2ccccc2)cc1 (stereo not drawn)	none
N=c1c(C(=O)NCCN2CCOCC2)cc2c(=O)n3ccccc3nc2n1CCc1ccccc1	none
CC1CCCC(NC(=O)COC(=O)/C=C/c2ccc([N+](=O)[O-])cc2)C1C (stereo not drawn)	none (no result: SKKanGAS inh)
CCSc1nc2sc3c(c2c(=O)[nH]1)CC(C)(CC)OC3 (stereo not drawn)	none
c1ccc(-c2nnnc3ccccc23)cc1	none (no result: CSC inhib)
COc1ccc(-c2cc3c(=O)n(CC(=O)Nc4cccc(Cl)c4)nc(C)n3n2)cc1	none (no result: Beta cell apopt)
CCOc1ccc(S(=O)(=O)N2c3ccccc3CC2C)cc1 (stereo not drawn)	GRIN3A LBD mod 14
O=S(=O)(NC(=S)c1ccccc1)c1ccccc1	none (no result: Beta cell apopt)
CCCc1c(C(=O)N/N=C/c2ccccc2OCc2ccc(F)cc2)nnn1-c1nonc1N	none

Screening results deposited in PubChem by several laboratories.
